Source: PubChem BioAssay AID583 (Sanford-Burnham Center for Chemical Genomics, 2007)
“And” between values parts separate entries of the source, which are not always exact repeats. Identical values can stand only once. Out of some 140,000 compounds screened, about 80 (0.06%) were called active. This is one part of a sample in which actives are shown more often than they occur. Unmarked numbers belong to inactive results. Rule as the data show it: active = displacement above about 50%; inactive = the rest.

The compounds below were run against Heat shock 70 kDa protein 1A (Homo sapiens) (UniProt P0DMV8) (assay: small molecules displacing fluorescent ligand from Hsp70 – biochemical, fluorescence polarization, primary screen (AID 583;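 also: plate controls were vehicle for no effect and reference ligand for full effect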)). Conditions: Hsp70 fluorescence polarization probe displacement, mP; at 20 µM; active compounds read high.
Heat shock 70 kDa protein 1A (Homo sapiens), sequence (P0DMV8 whole entry, looked up): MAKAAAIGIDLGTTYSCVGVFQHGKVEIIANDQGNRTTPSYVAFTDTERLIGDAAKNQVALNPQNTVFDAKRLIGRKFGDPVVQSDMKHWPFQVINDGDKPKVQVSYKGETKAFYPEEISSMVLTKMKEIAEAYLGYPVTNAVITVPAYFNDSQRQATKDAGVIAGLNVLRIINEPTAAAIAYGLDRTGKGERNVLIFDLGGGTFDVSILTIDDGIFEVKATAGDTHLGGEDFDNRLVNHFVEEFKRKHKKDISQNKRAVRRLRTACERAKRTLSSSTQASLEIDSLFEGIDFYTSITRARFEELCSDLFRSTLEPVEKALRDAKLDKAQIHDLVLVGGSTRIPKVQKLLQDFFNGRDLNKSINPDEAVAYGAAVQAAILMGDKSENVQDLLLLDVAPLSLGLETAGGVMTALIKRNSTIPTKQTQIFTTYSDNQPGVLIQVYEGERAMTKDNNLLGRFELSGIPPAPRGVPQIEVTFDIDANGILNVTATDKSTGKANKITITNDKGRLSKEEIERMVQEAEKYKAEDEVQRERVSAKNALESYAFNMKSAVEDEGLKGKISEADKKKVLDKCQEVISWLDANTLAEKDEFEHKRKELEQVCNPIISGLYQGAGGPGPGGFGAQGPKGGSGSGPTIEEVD

Row | SMILES | displacement
1 | N/C(=N\OC(=O)c1cccc(Br)c1)c1cccnc1 | 1.1%
2 | O=C(Cn1ncc2c1-c1ccccc1OC2)Nc1nc2ccccc2s1 | 0%
3 | Cc1ccc(C)n1-c1ccccc1C(=O)O | 92.7% (active)
4 | O=C(N=Nc1c(O)n(Cc2ccccc2)c2ccccc12)c1ccccc1O | 2.1%
5 | Cc1cccc(OCC(=O)N2CCN(C(=O)c3cccs3)CC2)c1 | -2.2%
6 | O=C1NC(=S)N(c2ccccc2F)C(=O)/C1=C/c1ccc(OCc2cccc(C(=O)O)c2)cc1 | 51.5% (active)
7 | O=C(O)CCN1C(=O)/C(=C2\C(=O)N(Cc3ccccc3Cl)c3ccccc32)SC1=S | 53.2% (active)
8 | CCOC(=O)C(=O)Nc1ccc(C(N)=O)cc1 | -0.8%
9 | O=c1nc(/C=C/c2cc([N+](=O)[O-])ccc2Cl)cc(C(F)(F)F)[nH]1 | 3.5%
10 | COc1cc(NC(=O)c2ccc3c(c2)OCCO3)ccc1NC(=O)c1ccco1 | -0.4%
11 | COc1ccccc1C=C1C(=O)NC(=S)N(c2ccccc2F)C1=O | 4%
12 | O=C(Cn1c(=O)n(CC2CCCO2)c(=O)c2ccccc21)N1CCN(c2ccccc2)CC1 (centres undefined) | 4.1%
13 | COc1ccccc1/C=N/NC(=O)C(=O)NCc1ccccn1 | -2.8%
14 | O=C1/C(=C\c2ccc(-c3ccc([N+](=O)[O-])cc3)o2)SC(=S)N1c1ccc(O)cc1 | 1.6%
15 | O=C1NC(=O)N(c2ccc(Br)cc2)C(=O)/C1=C/c1ccco1 | 54% (active)
16 | Cc1ccc(-c2ccccc2)n1-c1ccc(O)c(C(=O)O)c1 | 4.2%
17 | O=C(NCC(O)c1ccccc1)C(=O)NC1CC1 (centres undefined) | -1.2%
18 | O=S(=O)(Nc1ccc(F)cc1)c1ccc2c(c1)Cc1cc(S(=O)(=O)Nc3ccc(F)cc3)ccc1-2 | -0.8%
19 | COC(=O)c1ccc(/C=C2\SC(=S)N(C(Cc3ccccc3)C(=O)O)C2=O)cc1 (centres undefined) | -0.2%
20 | O=C(O)c1ccc(CN2CCOCC2)cc1 | 0%
21 | O=C(c1ccc(N2CCN(C(=O)c3ccccc3)CC2)cc1)c1cccc(F)c1 | -1.2%
22 | Cc1cccc(C(NC(N)=O)c2ccccc2)c1 (centres undefined) | 0.4%
23 | CC1=C(C(=O)Nc2ccccn2)C(c2cccnc2)n2nnnc2N1 (centres undefined) | 1.5%
24 | CC1(C)OC(=O)C(=Cc2ccc(I)o2)C(=O)O1 | 97.3% (active)

Row | SMILES | displacement
25 | O=c1ccc(Oc2nc(N3CCOCC3)nc(N3CCOCC3)n2)nn1-c1ccccc1 | 6.5%
26 | CC(C)Oc1c(I)cc(I)cc1/C=C(/C#N)c1nc2ccccc2[nH]1 | -0.1%
27 | Cn1c(O)c(/C=C2/C=CC=N2)c(=O)n(-c2ccccc2)c1=S | 53% (active)
28 | CC1=C(C)CC2C(=O)N(c3ccc(Br)cc3)C(=O)C2C1 (centres undefined) | 4.3%
29 | N#C/C(=C\c1ccc(-c2cccc(Cl)c2Cl)o1)C(=O)NCc1ccco1 | -2.5%
30 | CC(=O)C1=C(C)NC(SCC(N)=O)=C(C#N)C1c1cccnc1 (centres undefined) | -1.1%
31 | CCOC(=O)c1c(C)nc(-c2ccccc2)nc1NC(=O)c1ccccc1 | -1.8%
32 | COc1ccc(OC)c(NC(=S)NC(NC(=O)Cc2ccccc2)C(Cl)(Cl)Cl)c1 (centres undefined) | -6.4%
33 | O=C(COc1ccc(Cl)cc1Cl)NNC(=O)CN1C(=O)/C(=C/c2ccc(Cl)cc2Cl)SC1=S | 0.4%
34 | COc1ccc2[nH]c(=O)c(CN(C(=O)c3ccco3)C3CCCCC3)cc2c1 | -0.4%
35 | CC1CCCCN1CCNC(=O)CC1Oc2ccccc2NC1=O (centres undefined) | 9.4%
36 | O=C1NC(=O)N(c2ccc(Br)cc2)C(=O)/C1=C\C=C\c1ccco1 | -7.2%
37 | Cc1ccc(C)n1-c1cc(C(=O)O)ccc1Cl | 89.5% (active)
38 | COc1ccc(OC)c(NC2=NC3(CCCC3)N=C(N)N2)c1 | 0.2% and -1.2%
39 | CC(C)c1ccc(NC(=O)C(c2ccc3c(c2)OCO3)N2CCC3(CC2)OCCO3)cc1 (centres undefined) | -2.7%
40 | O=C1C2CC=C(c3ccccc3)CC2C(=O)N1c1ccc(Br)cc1 (centres undefined) | 60.4% (active)
41 | Cc1ccc(-c2ccccc2)n1-c1ccc(Cl)c(C(=O)O)c1 | -4%
42 | O=C(Nc1ccccc1)c1ccccc1C(=O)N1CCCCC1 | 4.4%
43 | Cc1ccc(NC(=O)c2ccccc2NC(=O)Cc2cccs2)cc1C | 3.6%
44 | CCN(CC)c1nc(C)cc(COC)c1C#N | 2.1%
45 | O=C1N=c2ccccc2=C1c1sc(=O)n(-c2ccc(O)cc2)c1O | -21.2%
46 | O=C(CCn1nnc2ccccc2c1=O)NCC1CCC(C(=O)O)CC1 (centres undefined) | 2%
47 | Cc1ccc([N+](=O)[O-])cc1-c1ccc(/C=C(\C#N)C(=O)NCc2ccco2)o1 | 75.7% (active)
48 | CCOc1cc(CNn2cnnc2)cc(Br)c1OCC(=O)NC1CCCCC1 | 5.5%

Row | SMILES | displacement
49 | Cc1ccc(-c2cc(C(=O)N/N=C/c3cccc([N+](=O)[O-])c3)[nH]n2)cc1 | 78.2% (active)
50 | COC(=S)N/C(=N/S(=O)(=O)c1ccc(Cl)cc1)c1ccccc1 | 0.8%
51 | O=C(NC1CC1)C1CCCN(C(=O)Nc2ccc(F)cc2)C1 (centres undefined) | -7.5%
52 | CCN1CCN(P2(=O)C=C(c3ccccc3)OC(c3ccccc3)=C2)CC1 | 1.1%
53 | O=C(c1ccc(N2CCN(C(=O)c3ccccc3Br)CC2)cc1)c1cccc(F)c1 | 83.6% (active)
54 | Cc1c(C(=O)O)cccc1-n1c(C)ccc1C | 51.1% (active)
55 | COCCOC(=O)c1ccc(NC(=O)COc2ccc(C)cc2)cc1 | 3.9%
56 | O=C(O)CCCCCCCCCCN1C(=O)/C(=C/c2cccc(Br)c2)SC1=S | 56.6% (active)
57 | Cc1cc(NC(=O)c2ccc(-c3cccc(Cl)c3)o2)ccc1NC(=O)c1ccco1 | -0.3%
58 | O=C1NC(=O)N(c2ccccc2F)C(=O)/C1=C/c1ccc(OCc2cccc(C(=O)O)c2)cc1 | 0.2%
59 | Cc1csc(NC(=O)c2ccc([N+](=O)[O-])cc2Cl)n1 | 5.8%
60 | Brc1ccc(/C=N/c2ncn[nH]2)cc1 | 3.3%
61 | O=C(NC1CC2CCCC(C1)N2C(=O)NC1CCCCC1)c1ccccc1 (centres undefined) | 0.4%
62 | CCOC(=O)c1[nH]cnc1C(=O)NCc1ccccc1 | 88.8% (active)
63 | Cc1cc(C)n(Cc2ccc(C(=O)O)cc2)n1 | -8.4%
64 | Cc1ccc(-n2[nH]c(=O)c(/C=c3/c(C)c(C#N)c4nc5ccccc5n4c3=O)c2O)cc1C | 83% (active)
65 | CC(=O)Nc1ccccc1NC(=O)COc1ccc(Cl)cc1C | -3.3%
66 | O=C1NC(=O)/C(=C/c2c(F)cccc2Cl)S1 | 4.2%
67 | COc1cc(/C=C2\SC(=Nc3ccc(C)c(Cl)c3)NC2=O)ccc1O | -0.7%
68 | Cc1cccc(N2C(=O)NC(=O)/C(=C/c3ccc(N(C)C)c(Br)c3)C2=O)c1 | 0.9%
69 | O=C(c1ccc(N2CCN(C(=O)c3ccccc3F)CC2)cc1)c1cccc(F)c1 | -2.9%
70 | COC(=O)COc1ccc(/C=C2\C(=O)NC(=S)N(c3ccc(F)cc3)C2=O)cc1OC | 2.8%
71 | O=C1NC(=O)N(c2ccc(Cl)cc2)C(=O)/C1=C/c1ccc(I)o1 | 15.2%
72 | CCN(CC)CCCOc1c(Cl)cccc1Cl | 0.3%

Row | SMILES | displacement
73 | CCOc1ccc(-c2cc(OCC)c3c(C)oc(C)c3c(=[O+]CC)c2)cc1 | -5.4%
74 | O=C1c2ccccc2C(=O)N1c1ccc2c(c1)C(=O)N(c1ccccc1)C2=O | 4.1%
75 | CC(Oc1ccc2c3c(c(=O)oc2c1)CCCC3)C(=O)c1ccccc1 (centres undefined) | 2.3%
76 | O=c1c2ccccc2nnn1CSc1nnc(-c2cccc(S(=O)(=O)N3CCCCC3)c2)o1 | -0.1%
77 | COc1ccc(N2C(=O)NC(=O)/C(=C\c3cccc(OC)c3OC)C2=O)cc1 | -4.3%
78 | CC(Sc1ccc2nnc(-c3ccc(F)cc3)n2n1)C(=O)O (centres undefined) | -5.3%
79 | NC1=NC(=O)/C(=C/c2ccc(-c3cc([N+](=O)[O-])ccc3Cl)o2)S1 | 75.9% (active)
80 | Cc1ccc(-c2ccccc2)n1-c1ccc(C(=O)O)cc1 | -1.6%
81 | COc1cccc2c1NC(C(=O)O)C1CC=CC21 (centres undefined) | 47.8%
82 | COc1cccc(-c2nc3ccccc3c(=O)o2)c1 | -0.1%
83 | Cc1ccccc1-n1c(O)c(C=C2C=CC=N2)c(=O)[nH]c1=S | 44.3%
84 | COc1ccc(OC)c(NC2=NC3(CCCCC3)N=C(N)N2)c1 | -6.7% and 3.4%
85 | O=C(O)c1ccc(-n2cccc2)cc1O | -0.2%
86 | Cc1nc(=O)c(-c2ccccc2)c(C)n1-c1ccc(C(=O)O)c(O)c1 | 0.2%
87 | Cc1c(C(=O)Nc2ccc(-c3nc4cc(Cl)ccc4o3)cc2)cccc1[N+](=O)[O-] | -7%
88 | Cc1ccc(C)n1-c1cc(C(=O)O)cc(C(=O)O)c1 | 8.5%
89 | CCCCOc1ccc(N2C(=O)C3CC(C)=C(C)CC3C2=O)cc1 (centres undefined) | 0.2%
90 | NC(=O)CN1CCOCCN(CC(N)=O)CCOCC1 | -5%
91 | Cc1cc(Br)cc2c(N=Nc3cccc4cccnc34)c(O)n(C)c12 | 3.2%
92 | O=C(c1coc(=O)c(Br)c1)N1CCOCC1 | 7.3%
93 | O=C(O)c1cccc(N2C(=O)CCC2=O)c1 | 3.8%
94 | O=C(NN1CCOCC1)c1cc2ccccc2oc1=O | 1.1%
